Consider one sequence from paper PMC7862700, “An all-to-all approach to the identification of sequence-specific readers for epigenetic DNA modifications on cytosine”.

Assay in all cases: DAPPL (digital affinity profiling via proximity ligation, sequencing); 10 mM Tris-HCl pH 7.5, 50 mM NaCl, 1 mM DTT, 4% glycerol, room temperature, 30 min; GST-TFs on glutathione beads, 16-mer random dsDNA library, 0.1% formaldehyde crosslink after washing; high values mean tight binding
For assay [1], the target named is T1, ELK1 (Homo sapiens, UniProt P19419 1-428).
T1 sequence: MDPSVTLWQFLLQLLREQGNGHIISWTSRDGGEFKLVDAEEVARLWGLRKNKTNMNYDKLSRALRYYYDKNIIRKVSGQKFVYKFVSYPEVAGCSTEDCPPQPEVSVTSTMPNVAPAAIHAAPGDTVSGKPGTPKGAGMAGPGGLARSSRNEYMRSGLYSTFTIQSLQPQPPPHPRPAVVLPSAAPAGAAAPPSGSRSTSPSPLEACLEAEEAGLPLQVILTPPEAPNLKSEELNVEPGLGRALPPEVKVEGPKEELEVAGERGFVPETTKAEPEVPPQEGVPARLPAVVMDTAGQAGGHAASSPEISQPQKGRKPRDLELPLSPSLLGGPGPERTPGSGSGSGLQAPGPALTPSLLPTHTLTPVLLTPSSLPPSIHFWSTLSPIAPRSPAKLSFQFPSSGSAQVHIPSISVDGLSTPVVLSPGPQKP
Conditions: protein: recombinant; tags: N-terminal GST; dsDNA, one strand shown. In a few lines:
(§1)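 Human transcription factors were made in yeast as GST fusions, captured on glutathione beads and barcoded with DNA. With a tag-only sample included, the pool was incubated with 200 nmole of a random double-stranded 16-mer DNA library in Tris/NaCl/DTT/glycerol buffer at room temperature for 30 min, then crosslinked with 0.1% formaldehyde after washing, ligated by proximity, amplified and sequenced. For binding signal, each hexamer's read frequency for a factor is divided by its frequency for the tag-only sample.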

For assay [2], the target named is T2, GABPA (Homo sapiens, UniProt Q06546 1-454).
T2 sequence: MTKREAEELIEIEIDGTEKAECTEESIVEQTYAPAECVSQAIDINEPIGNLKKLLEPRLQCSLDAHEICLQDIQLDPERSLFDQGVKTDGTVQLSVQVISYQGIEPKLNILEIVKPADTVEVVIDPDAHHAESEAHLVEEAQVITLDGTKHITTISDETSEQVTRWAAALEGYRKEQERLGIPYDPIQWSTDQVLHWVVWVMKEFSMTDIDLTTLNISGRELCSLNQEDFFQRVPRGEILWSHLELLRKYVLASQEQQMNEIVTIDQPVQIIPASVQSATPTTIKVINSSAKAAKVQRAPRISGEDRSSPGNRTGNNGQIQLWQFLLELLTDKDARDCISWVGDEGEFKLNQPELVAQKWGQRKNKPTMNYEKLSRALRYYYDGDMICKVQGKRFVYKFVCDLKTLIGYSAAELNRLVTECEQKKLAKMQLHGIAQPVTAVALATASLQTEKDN
The following applies: protein: recombinant; tags: N-terminal GST; dsDNA, one strand shown. In a few lines:
as §1

Assay [3] addresses ELF1 (Homo sapiens, UniProt P32519 1-619). Conditions: protein: recombinant; tags: N-terminal GST; dsDNA, one strand shown. In a few lines:
as §1

In assay [4] the target is SPIB (Homo sapiens, UniProt Q01892 1-262). The following applies: protein: recombinant; tags: N-terminal GST; dsDNA, one strand shown. In a few lines: as §1
Assay [5] has as its target T3, ELK3 (Homo sapiens, UniProt P41970 1-407).
T3 sequence: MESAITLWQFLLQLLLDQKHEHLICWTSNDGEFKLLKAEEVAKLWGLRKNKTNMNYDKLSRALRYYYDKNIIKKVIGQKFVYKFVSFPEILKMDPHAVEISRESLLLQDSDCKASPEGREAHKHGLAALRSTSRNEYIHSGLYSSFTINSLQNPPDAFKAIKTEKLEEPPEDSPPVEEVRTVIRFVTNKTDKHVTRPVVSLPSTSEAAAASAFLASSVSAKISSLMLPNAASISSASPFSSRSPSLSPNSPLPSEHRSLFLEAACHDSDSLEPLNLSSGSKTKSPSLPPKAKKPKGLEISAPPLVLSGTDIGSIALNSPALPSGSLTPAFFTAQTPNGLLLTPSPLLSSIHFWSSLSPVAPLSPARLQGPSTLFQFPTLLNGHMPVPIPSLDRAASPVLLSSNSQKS
The following applies: protein: recombinant; tags: N-terminal GST; dsDNA, one strand shown. In a few lines:
as §1

Assay [6] has as its target T4, FEV (Homo sapiens, UniProt Q99581 1-238).
T4 sequence: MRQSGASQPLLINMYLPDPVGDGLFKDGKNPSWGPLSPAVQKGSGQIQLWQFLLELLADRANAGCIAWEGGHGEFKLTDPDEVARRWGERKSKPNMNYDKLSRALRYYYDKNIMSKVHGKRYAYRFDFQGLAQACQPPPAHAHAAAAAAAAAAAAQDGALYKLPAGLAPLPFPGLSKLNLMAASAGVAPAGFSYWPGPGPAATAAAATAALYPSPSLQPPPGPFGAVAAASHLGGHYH
Conditions: protein: recombinant; tags: N-terminal GST; dsDNA, one strand shown. In a few lines:
as §1

Assay [7] has as its target HSF1 (Homo sapiens, UniProt Q00613 1-529). The following applies: protein: recombinant; tags: N-terminal GST; chain copies: 3; dsDNA, one strand shown. In a few lines: as §1
Assay [8] has as its target T5, SPIC (Homo sapiens, UniProt Q8N5J4 1-248).
T5 sequence: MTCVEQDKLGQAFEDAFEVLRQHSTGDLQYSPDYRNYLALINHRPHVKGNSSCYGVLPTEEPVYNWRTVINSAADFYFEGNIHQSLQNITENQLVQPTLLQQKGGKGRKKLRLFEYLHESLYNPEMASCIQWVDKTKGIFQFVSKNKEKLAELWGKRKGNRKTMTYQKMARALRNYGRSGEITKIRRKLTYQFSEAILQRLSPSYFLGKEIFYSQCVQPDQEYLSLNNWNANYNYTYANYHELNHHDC
The following applies: protein: recombinant; tags: N-terminal GST; dsDNA, one strand shown. In a few lines: as §1

The target in assay [9] is T6, ELK4 (Homo sapiens, UniProt P28324-2 1-405).
T6 sequence: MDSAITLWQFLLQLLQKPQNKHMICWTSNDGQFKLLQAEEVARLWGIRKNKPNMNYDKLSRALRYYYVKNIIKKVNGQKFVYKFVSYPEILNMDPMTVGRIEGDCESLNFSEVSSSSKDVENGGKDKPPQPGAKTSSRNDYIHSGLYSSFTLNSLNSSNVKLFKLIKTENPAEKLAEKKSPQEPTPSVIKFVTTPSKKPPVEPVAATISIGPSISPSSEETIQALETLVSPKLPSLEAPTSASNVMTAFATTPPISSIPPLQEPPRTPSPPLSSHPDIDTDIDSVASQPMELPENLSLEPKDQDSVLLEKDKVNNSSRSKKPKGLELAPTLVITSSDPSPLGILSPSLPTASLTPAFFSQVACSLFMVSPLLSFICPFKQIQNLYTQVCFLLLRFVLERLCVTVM
Conditions: protein: recombinant; tags: N-terminal GST; dsDNA, one strand shown. In a few lines: as §1

Assay [10] deals with CRX (Homo sapiens, UniProt O43186 1-299). The following applies: protein: recombinant; tags: N-terminal GST; dsDNA, one strand shown. In a few lines: as §1
The target of assay [11] is T7, ERF (Homo sapiens, UniProt P50548 1-548).
T7 sequence: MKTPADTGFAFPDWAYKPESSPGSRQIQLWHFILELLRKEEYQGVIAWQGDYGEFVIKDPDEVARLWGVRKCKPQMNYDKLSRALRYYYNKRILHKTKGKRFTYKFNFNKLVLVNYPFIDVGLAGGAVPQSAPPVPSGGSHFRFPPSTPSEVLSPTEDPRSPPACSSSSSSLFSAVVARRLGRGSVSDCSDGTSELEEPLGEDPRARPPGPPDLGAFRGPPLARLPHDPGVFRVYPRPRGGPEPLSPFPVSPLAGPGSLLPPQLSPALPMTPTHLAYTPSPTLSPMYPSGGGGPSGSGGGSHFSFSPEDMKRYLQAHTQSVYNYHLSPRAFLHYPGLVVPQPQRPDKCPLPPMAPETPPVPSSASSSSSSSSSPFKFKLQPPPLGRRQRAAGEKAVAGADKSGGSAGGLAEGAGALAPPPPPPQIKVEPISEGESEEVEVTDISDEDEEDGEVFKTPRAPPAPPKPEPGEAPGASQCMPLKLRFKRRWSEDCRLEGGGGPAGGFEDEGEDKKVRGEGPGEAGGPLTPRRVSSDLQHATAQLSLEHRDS
The following applies: protein: recombinant; tags: N-terminal GST; dsDNA, one strand shown. In a few lines:
as §1

Assay [12] addresses T8, ETV3L (Homo sapiens, UniProt Q6ZN32 1-361).
T8 sequence: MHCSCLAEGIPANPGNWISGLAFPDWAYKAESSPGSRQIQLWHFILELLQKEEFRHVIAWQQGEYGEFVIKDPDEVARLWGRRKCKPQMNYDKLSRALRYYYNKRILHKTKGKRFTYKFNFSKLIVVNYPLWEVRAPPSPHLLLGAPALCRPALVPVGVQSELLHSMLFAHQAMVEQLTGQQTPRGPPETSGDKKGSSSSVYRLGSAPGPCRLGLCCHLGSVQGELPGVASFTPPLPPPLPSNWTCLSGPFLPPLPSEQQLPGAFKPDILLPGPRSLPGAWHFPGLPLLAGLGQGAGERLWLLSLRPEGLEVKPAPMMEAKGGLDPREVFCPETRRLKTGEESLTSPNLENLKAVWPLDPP
Conditions: protein: recombinant; tags: N-terminal GST; dsDNA, one strand shown. In a few lines: as §1

For assay [13], the target named is T9, ETS2 (Homo sapiens, UniProt P15036 1-469).
T9 sequence: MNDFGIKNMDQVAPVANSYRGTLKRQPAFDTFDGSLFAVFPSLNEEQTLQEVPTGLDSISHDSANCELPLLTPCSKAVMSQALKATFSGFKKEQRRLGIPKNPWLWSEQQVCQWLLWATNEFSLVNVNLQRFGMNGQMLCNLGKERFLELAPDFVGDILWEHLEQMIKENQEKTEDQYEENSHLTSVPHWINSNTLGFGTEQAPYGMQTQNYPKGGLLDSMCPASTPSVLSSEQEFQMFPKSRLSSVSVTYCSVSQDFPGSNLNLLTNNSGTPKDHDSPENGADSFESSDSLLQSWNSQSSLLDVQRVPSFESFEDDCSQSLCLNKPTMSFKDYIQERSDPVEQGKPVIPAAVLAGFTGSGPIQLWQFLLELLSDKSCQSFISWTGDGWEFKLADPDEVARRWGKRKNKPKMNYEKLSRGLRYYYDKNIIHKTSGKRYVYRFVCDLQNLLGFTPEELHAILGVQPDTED
Conditions: protein: recombinant; tags: N-terminal GST; dsDNA, one strand shown. In a few lines:
as §1

Assay [14] concerns the target T10, SPDEF (Homo sapiens, UniProt O95238 1-335).
T10 sequence: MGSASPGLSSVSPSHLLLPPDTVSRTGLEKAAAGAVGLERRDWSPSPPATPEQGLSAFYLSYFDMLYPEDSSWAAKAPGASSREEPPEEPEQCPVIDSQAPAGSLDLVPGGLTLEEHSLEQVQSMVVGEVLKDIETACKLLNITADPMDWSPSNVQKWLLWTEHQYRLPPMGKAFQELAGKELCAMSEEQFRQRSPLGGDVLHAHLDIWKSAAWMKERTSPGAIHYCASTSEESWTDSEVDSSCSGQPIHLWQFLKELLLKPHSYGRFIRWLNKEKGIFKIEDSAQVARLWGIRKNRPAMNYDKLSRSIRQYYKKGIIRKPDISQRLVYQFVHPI
The following applies: protein: recombinant; tags: N-terminal GST; dsDNA, one strand shown. In a few lines: as §1

In assay [15] the target is T11, ETV7 (Homo sapiens, UniProt Q9Y603 1-341).
T11 sequence: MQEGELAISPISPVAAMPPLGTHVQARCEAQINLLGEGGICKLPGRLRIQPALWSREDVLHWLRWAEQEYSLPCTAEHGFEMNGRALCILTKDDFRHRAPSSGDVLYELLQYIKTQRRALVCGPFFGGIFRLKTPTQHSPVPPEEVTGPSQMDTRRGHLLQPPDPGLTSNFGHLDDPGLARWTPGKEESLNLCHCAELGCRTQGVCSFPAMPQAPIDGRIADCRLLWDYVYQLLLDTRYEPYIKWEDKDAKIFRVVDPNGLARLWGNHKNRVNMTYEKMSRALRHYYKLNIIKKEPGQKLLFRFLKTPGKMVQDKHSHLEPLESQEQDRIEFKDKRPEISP
Conditions: protein: recombinant; tags: N-terminal GST; dsDNA, one strand shown. In a few lines: as §1

For assay [16], the target named is T12, ETV3 (Homo sapiens, UniProt P41162-2 1-143).
T12 sequence: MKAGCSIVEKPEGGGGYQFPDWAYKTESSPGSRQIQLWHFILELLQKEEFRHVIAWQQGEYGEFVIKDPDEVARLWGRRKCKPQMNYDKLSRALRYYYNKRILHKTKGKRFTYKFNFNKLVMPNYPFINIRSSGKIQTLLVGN
The following applies: protein: recombinant; tags: N-terminal GST; dsDNA, one strand shown. In a few lines:
as §1

Sequence of CRX (O43186 whole entry): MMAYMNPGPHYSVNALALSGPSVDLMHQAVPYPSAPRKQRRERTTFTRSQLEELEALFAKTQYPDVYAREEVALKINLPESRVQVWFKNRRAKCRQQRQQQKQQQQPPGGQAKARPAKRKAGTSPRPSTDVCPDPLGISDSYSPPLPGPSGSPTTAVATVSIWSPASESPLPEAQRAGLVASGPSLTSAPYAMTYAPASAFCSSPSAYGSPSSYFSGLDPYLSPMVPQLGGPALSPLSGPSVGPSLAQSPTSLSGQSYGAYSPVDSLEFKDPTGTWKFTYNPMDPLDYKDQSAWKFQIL
Sequence of HSF1 (Q00613 whole entry): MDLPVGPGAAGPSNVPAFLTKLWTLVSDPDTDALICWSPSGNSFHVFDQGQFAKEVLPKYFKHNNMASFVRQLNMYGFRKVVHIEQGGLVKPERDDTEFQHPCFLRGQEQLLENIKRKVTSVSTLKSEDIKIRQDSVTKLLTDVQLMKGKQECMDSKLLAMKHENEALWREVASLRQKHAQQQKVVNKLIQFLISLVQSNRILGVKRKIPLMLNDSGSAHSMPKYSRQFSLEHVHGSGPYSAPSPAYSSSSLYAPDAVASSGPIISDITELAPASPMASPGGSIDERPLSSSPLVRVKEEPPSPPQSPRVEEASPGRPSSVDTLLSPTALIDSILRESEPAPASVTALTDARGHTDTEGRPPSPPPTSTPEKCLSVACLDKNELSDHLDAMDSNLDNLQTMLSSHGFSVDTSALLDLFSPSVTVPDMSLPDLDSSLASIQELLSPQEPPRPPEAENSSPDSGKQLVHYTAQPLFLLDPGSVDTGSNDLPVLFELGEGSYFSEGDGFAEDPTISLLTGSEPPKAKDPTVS
Sequence of SPIB (Q01892 whole entry): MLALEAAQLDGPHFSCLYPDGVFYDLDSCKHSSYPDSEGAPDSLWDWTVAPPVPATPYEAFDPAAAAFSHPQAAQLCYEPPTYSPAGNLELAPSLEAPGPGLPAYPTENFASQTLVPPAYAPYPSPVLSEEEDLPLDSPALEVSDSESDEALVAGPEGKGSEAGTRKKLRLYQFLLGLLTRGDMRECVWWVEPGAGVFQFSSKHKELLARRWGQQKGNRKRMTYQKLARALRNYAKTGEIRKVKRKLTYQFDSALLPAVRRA
Sequence of ELF1 (P32519 whole entry): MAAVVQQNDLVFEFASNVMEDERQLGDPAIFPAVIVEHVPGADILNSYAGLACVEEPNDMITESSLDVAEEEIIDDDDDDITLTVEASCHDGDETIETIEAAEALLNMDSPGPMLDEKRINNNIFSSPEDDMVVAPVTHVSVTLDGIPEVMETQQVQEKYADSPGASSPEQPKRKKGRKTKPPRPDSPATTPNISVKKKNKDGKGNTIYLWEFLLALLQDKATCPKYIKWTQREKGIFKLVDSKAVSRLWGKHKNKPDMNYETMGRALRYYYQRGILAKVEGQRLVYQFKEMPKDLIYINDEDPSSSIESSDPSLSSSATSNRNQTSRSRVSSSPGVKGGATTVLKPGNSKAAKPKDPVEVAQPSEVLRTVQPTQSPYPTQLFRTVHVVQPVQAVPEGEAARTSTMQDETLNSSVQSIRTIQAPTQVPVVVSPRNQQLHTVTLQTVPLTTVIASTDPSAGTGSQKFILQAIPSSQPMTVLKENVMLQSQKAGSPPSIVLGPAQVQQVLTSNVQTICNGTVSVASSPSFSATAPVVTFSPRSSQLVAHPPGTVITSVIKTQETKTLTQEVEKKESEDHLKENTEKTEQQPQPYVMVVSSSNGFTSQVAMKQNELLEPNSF

For TCGCAT, the binding signal was 1.06 fold enrichment (6-mer frequency, TF over GST control) in assay [1]; 1.02 fold enrichment (6-mer frequency, TF over GST control) in assay [2]; 1.04 fold enrichment (6-mer frequency, TF over GST control) in [3]; 1.06 fold enrichment (6-mer frequency, TF over GST control) in [4]; 1.01 fold enrichment (6-mer frequency, TF over GST control) in assay [5]; 1.08 fold enrichment (6-mer frequency, TF over GST control) in assay [6]. Also, the binding signal was 1.04 fold enrichment (6-mer frequency, TF over GST control) in assay [7]; 1.02 fold enrichment (6-mer frequency, TF over GST control) in assay [8]; 1.08 fold enrichment (6-mer frequency, TF over GST control) in assay [9]; 1.15 fold enrichment (6-mer frequency, TF over GST control) in assay [10]; 1.07 fold enrichment (6-mer frequency, TF over GST control) in assay [11]; 1.03 fold enrichment (6-mer frequency, TF over GST control) in [12]. Moreover, the binding signal in assay [13] was 1.04 fold enrichment (6-mer frequency, TF over GST control); in assay [14], 1.03 fold enrichment (6-mer frequency, TF over GST control); in assay [15], 1.01 fold enrichment (6-mer frequency, TF over GST control); in [16] it was 1.03 fold enrichment (6-mer frequency, TF over GST control).
